Results: PubChem BioAssay (NCATS)
Inconclusive results are not listed. Calls of active or inactive are those of the source. Calls follow the shape of the dose curve; as a rule, active = well fitted cell-killing curve with a large enough effect; inconclusive = small, poorly fitted or top-dose-only effect, or effect the other way; inactive = no such curve, though single readings can be large or run the other way.
% is scaled to controls: 0 for no effect and ±100 for the full control effect; potency is read from the fitted curve at half-maximal effect.

Experiment: qHTS of pediatric cancer cell lines to identify multiple opportunities for drug repurposing: Confirmatory screen for NB-EBc1 cells (AID 1347115);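 also: cells exposed to compound for 48 h before the viability read; nearly all actives have a fitted effect of over 45% in size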
Details: NB-EBc1 neuroblastoma cells, viability (cytotoxicity); series mostly up to 45.9 µM; activity change, negative = cytotoxic: at the top concentration
In short: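 Cells (500-1,000/well) in growth media were settled 5 h at 37 degrees C, then given compounds for 48 h. Viability was read as CellTiter-Glo luminescence. Primary runs used MIPE at 11 points (0.78 nM-46 µM) and NPC at 8 points (0.59 nM-46 µM); follow-ups used 11 points.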
For `O=C(N[C@H]1CN2CCC1CC2)c1ccc(Cl)cc1`, the “activity change, negative = cytotoxic” value was -4.7% (inactive).
For `Cc1c(C(=O)Nc2cccc(C(F)(F)F)c2)cc(-c2ccccc2)n1CCCN1CCOCC1`, the Potency was 42700 nM (active).
In the case of `CC(C)(C)C(O)C(Oc1ccc(Cl)cc1)n1cncn1` (stereo unspecified), the “activity change, negative = cytotoxic” value is reported as 10.8% [at 95.5 µM] (inactive).
For `C[C@H]1CCCC=CC2C[C@H](O)C[C@@H]2[C@H](O)C=CC(=O)O1` (stereo partly specified), the Potency was 117 nM (active).
For `CC[C@H]1C=CC=CC[C@@H](C)[C@H](O)[C@@](C)(O)C(=O)[C@@H](C)[C@H](O)[C@@H](C)C(=O)[C@@H](C)[C@H](O)[C@@H](C)C=CC(=O)O[C@@H]2[C@@H](C)[C@H](CC1)O[C@]1(CC[C@H](C)[C@H](C[C@@H](C)O)O1)[C@H]2C`, the Potency was 208 nM (active).
In the case of `CCCCCC[C@H]1C(=O)O[C@H](C)[C@H](NC(=O)c2cccc(NC=O)c2O)C(=O)O[C@@H](C)[C@@H]1OC(=O)CC(C)C`, the Potency is reported as 14.7 nM (active).
